# Screens (PubChem BioAssay)
# NSD2 inh: inhibitors of human NSD2, primary screen, biochemical, plate reader, single point | Histone-lysine N-methyltransferase NSD2 (Homo sapiens), O96028 | NSD2-SET H3K36me1 DELFIA fluorescence | inhibition, % at 12.5 µM | 44,000 compounds, 0.07% hits | AID 624260, 2012; in the data active = inhibition above about 54%, passing the limit was not always enough;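 also: inhibitors reduce the monomethyl H3K36 fluorescence signal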
# Hits are given with their value; n = inactive. Only a selection was taken, and hits are over-represented in it overall.
SMILES,NSD2 inh
O=C1C(Cl)=C(NCCN2CCOCC2)C(=O)c2ncccc21,90.2
O=C(O)CCCCCCC(=O)N/N=C/CCC1CCCCC1,n
CCN(CC)CCOc1ccc(/C(=C(\Cl)c2ccccc2)c2ccccc2)cc1,n
COc1ccc2c(c1)O[C@H]1c3ccc(O)cc3OC[C@@H]21,n
CC1(C)CC(=O)C=C(NCC2CCN(C(=S)Nc3ccccc3)CC2)C1,n
OC[C@H]1O[C@@H](Oc2ccc3c(c2)OC[C@H]2c4cc5c(cc4O[C@@H]32)OCO5)[C@H](O)[C@@H](O)[C@@H]1O,68.4
N#Cc1cccc(NCCN2CCNC2=O)n1,n
COC(=O)c1sccc1S(=O)(=O)Nc1ccc(-c2cn3c(n2)SCC3)cc1,n
COc1cc(Cc2nnc(C(=O)NC(C)C)o2)cc(OC)c1OC,n
C=C[C@]1(C)C=C2CCC3C(C)(CCC[C@@]3(C)C(=O)O)C2CC1 (some centres undefined),n
CC1(C)C/C(=N\O)c2c(nc(C(F)(F)F)c3[nH]c4ccccc4c23)C1,n
O=C(O)CCCC[C@@H]1SC[C@@H]2NC(=O)N[C@@H]21,105
Cc1cc(O)c(C)c2c1Oc1c(C)c(O)cc(C)c1C(=O)O2,n
CC(C)(C)c1cc(C(C)(C)C)n(-c2ccc(-n3cccc3)cc2)n1,n
CCOC(=O)Cc1nc(OCC(=O)c2ccc(F)cc2)cs1,n
CC(=O)OC1=C(C(=O)c2ccccc2)N(C)S(=O)(=O)c2ccccc21,n
CN1C(C(=O)Nc2ccccn2)C(=O)c2ccccc2S1(=O)=O (centres undefined),n
COc1c(-c2ccc(O)cc2)oc2cc(O)cc(O)c2c1=O,n
COC(=O)C1=CO[C@@H](O[C@@H]2O[C@H](CO)[C@@H](O)[C@H](O)[C@H]2O)[C@H]2[C@@H]1[C@H](OC(C)=O)C[C@]2(C)O,n
O=C1/C(=C/c2cn[nH]c2-c2ccc(F)cc2)CS/C1=C\c1cn[nH]c1-c1ccc(F)cc1,n
NNC(=O)CCn1c(-c2ccccc2)c(-c2ccccc2)c2ccccc21,n
C[C@@H]1O[C@@H](O[C@H]2[C@H](O[C@H]3CC[C@@]4(C)C(CC[C@]5(C)C4CC=C4C6CC(C)(C)CC[C@]6(C(=O)O)CC[C@]45C)[C@]3(C)CO)OC[C@H](O)[C@@H]2O)[C@H](O)[C@H](O)[C@H]1O (some centres undefined),n
COC(=O)C1=COC(O[C@@H]2O[C@H](CO)[C@@H](O)[C@H](O)[C@H]2O)[C@H]2[C@@H]1[C@H](OC(=O)CCc1ccc(O)cc1)C[C@]2(C)O (some centres undefined),n
O=c1c(O[C@@H]2OC[C@H](O)[C@H](O)[C@H]2O)c(-c2ccc(O)c(O)c2)oc2cc(O)cc(O)c12,n
C=CCNC(=O)[C@H]1[C@@H]2C(=O)O[C@@H](c3ccccc3)[C@@H](c3ccccc3)N2[C@@H](c2ccc(O)cc2)[C@]12C(=O)Nc1ccccc12,n
SMILES,NSD2 inh
O=C1c2cccc3cccc(c23)N1Cc1ccc(F)cc1Cl,n
CC/C(=C(/c1ccccc1)c1ccc(OCCN(C)C)cc1)c1ccccc1,58
COc1ccc(CCN2C(=O)C(C)SC2c2cccnc2)cc1 (centres undefined),n
CCCCn1cc(C2CC(=O)N(c3ccc(Br)cc3)C2=O)c2ccccc21 (centres undefined),n
O=c1c(O[C@@H]2OC[C@H](O)[C@H](O)[C@H]2O)c(-c2ccc(O)cc2)oc2cc(O)cc(O)c12,72.0
O=c1c(O[C@@H]2O[C@H](CO)[C@H](O)[C@H](O)[C@H]2O)c(-c2cc(O)c(O)c(O)c2)oc2cc(O)cc(O)c12,85
COc1ccc(C2C(C#N)=C(N)Oc3n[nH]c(-c4ccccc4)c32)cc1CSc1ccccn1 (centres undefined),n
Cc1cc(C#N)c2c(C)ccc(C(C)C)cc1-2,n
Cc1nn(-c2ccccc2)cc1C1C=C(c2ccc(Cl)cc2)N=C2SCC(=O)N21 (centres undefined),n
